# PubChem BioAssay (Tox21)
# Where “and” joins values, the source holds several entries; their conditions need not be identical. Equal entries are not always repeated. Inconclusive results are not listed. Entries that show only a call come without a potency. Some structures have more than one record in an assay (separate samples or runs), and their calls can disagree. Calls of active or inactive are those of the source. Unless noted, calls follow the shape of the dose curve; as a rule, active = well fitted curve in the direction sought with a large enough effect in the repeat runs; inconclusive = weak or mixed curves; inactive = no such curve, though single readings can be large; an effect the other way counts as inactive or inconclusive.
# Experiments:
# [1] = qHTS assay to identify small molecule antagonists of the thyroid receptor (TR) signaling pathway (AID 743065); also: series mostly up to about 70 µM; nearly all actives have a fitted effect of over 55% in size
# Method in brief: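 GH3.TRE-Luc rat pituitary cells carrying two TR response elements driving luciferase were plated for 4 h, given compound plus 1 nM T3 (final), and incubated 23.5 h at 37 C. ONE-Glo luminescence measured reporter inhibition; CellTiter-Fluor fluorescence tracked cytotoxicity.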
# [2] = system: thyroid hormone receptor (rat, GH3 cells); experiment: qHTS assay to identify small molecule agonists of the thyroid receptor (TR) signaling pathway (AID 743066; calls by dose curve; also: potency is read from the fitted curve at half-maximal effect)
# [3] = qHTS assay to identify small molecule antagonists of the estrogen receptor alpha (ER-alpha) signaling pathway - cell viability counter screen (AID 743074; calls by dose curve;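 also: HEK293 cells carrying ER-alpha-UAS-bla reporter stimulated with 17beta-estradiol; nearly all actives have a fitted effect of over 45% in size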)
# [4] = target: Estrogen receptor (Homo sapiens) (UniProt P03372); experiment: qHTS assay to identify small molecule agonists of the estrogen receptor alpha (ER-alpha) signaling pathway (AID 743075; calls by dose curve;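 also: HEK293 GripTite cells with ER-alpha and UAS-driven beta-lactamase reporter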)
# Sequence of Estrogen receptor (Homo sapiens) (P03372 whole entry, looked up): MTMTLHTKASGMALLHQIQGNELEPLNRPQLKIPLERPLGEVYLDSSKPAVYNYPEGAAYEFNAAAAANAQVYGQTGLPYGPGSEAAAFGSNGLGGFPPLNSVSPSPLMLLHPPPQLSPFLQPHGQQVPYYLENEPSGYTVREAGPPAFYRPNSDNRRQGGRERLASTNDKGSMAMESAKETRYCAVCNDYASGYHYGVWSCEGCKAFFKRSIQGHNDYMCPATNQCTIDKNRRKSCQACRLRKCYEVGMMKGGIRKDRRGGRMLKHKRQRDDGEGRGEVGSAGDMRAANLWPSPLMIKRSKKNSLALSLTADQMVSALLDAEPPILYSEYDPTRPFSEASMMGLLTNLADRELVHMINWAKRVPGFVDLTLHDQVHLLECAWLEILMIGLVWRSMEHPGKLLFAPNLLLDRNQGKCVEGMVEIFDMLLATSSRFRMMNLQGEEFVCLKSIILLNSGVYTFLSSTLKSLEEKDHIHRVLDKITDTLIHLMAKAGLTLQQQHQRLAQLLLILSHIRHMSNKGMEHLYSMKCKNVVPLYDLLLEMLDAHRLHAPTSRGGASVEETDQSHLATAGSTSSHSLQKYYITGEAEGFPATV
# [5] = target: Estrogen receptor (Homo sapiens) (UniProt P03372); experiment: qHTS assay to identify small molecule agonists of the estrogen receptor alpha (ER-alpha) signaling pathway using the BG1 cell line (AID 743079); also: nearly all actives have a fitted effect of over 20% in size
# [6] = qHTS assay to identify small molecule antagonists of the estrogen receptor alpha (ER-alpha) signaling pathway using the BG1 cell line (AID 743080; calls by dose curve;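 also: BG1 cells stimulated with 17beta-estradiol alongside compound; series mostly up to about 70 µM; nearly all actives have a fitted effect of over 25% in size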)
# Method in brief: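 BG1-Luc-4E2 cells (endogenous full-length ER-alpha, stable 4×ERE-luciferase) were starved 5 days in phenol-red-free medium with 10% charcoal-stripped FBS, plated 24 h, then given compound plus 17beta-estradiol for 21.5 h at 37 C; ONE-Glo luminescence read after 30 min.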
# [7] = qHTS assay to identify small molecule antagonists of the estrogen receptor alpha (ER-alpha) signaling pathway using the BG1 cell line - cell viability counter screen (AID 743081);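 also: compound given together with 17beta-estradiol as the ER stimulus; series mostly up to about 70 µM; nearly all actives have a fitted effect of over 45% in size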
# Aromatase (Homo sapiens) = Aromatase (Homo sapiens) (UniProt P11511); experiment: qHTS assay to identify aromatase inhibitors (AID 743083); also: series mostly up to about 70 µM; nearly all actives have a fitted effect of over 55% in size
# Sequence of Aromatase (Homo sapiens) (P11511 whole entry, looked up): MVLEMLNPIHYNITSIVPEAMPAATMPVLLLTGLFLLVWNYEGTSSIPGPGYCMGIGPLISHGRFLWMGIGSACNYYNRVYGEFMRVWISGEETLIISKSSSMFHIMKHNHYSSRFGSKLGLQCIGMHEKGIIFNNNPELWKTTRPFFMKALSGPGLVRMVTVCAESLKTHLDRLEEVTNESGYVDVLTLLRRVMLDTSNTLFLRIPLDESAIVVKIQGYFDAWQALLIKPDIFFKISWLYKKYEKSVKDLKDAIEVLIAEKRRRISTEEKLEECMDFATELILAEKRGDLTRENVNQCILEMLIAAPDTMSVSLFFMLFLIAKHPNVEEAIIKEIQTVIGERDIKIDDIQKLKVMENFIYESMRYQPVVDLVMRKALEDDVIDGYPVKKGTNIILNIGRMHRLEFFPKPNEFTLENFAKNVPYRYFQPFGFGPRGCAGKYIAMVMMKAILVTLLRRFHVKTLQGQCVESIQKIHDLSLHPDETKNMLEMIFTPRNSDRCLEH
# [8] = qHTS assay to identify aromatase inhibitors - cell viability counter screen (AID 743084);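 also: cells stimulated with testosterone during compound exposure; nearly all actives have a fitted effect of over 55% in size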
# [9] = target: Aryl hydrocarbon receptor (Homo sapiens) (UniProt P35869); experiment: qHTS assay to identify small molecule that activate the aryl hydrocarbon receptor (AhR) signaling pathway (AID 743085); also: nearly all actives have a fitted effect of over 15% in size; also: potency is read from the fitted curve at half-maximal effect;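 as to activation: HG2L7.5c1 human HepG2 liver cells with stably integrated DRE-driven firefly reporter; series mostly up to about 70 µM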
# Sequence of Aryl hydrocarbon receptor (Homo sapiens) (P35869 whole entry, looked up): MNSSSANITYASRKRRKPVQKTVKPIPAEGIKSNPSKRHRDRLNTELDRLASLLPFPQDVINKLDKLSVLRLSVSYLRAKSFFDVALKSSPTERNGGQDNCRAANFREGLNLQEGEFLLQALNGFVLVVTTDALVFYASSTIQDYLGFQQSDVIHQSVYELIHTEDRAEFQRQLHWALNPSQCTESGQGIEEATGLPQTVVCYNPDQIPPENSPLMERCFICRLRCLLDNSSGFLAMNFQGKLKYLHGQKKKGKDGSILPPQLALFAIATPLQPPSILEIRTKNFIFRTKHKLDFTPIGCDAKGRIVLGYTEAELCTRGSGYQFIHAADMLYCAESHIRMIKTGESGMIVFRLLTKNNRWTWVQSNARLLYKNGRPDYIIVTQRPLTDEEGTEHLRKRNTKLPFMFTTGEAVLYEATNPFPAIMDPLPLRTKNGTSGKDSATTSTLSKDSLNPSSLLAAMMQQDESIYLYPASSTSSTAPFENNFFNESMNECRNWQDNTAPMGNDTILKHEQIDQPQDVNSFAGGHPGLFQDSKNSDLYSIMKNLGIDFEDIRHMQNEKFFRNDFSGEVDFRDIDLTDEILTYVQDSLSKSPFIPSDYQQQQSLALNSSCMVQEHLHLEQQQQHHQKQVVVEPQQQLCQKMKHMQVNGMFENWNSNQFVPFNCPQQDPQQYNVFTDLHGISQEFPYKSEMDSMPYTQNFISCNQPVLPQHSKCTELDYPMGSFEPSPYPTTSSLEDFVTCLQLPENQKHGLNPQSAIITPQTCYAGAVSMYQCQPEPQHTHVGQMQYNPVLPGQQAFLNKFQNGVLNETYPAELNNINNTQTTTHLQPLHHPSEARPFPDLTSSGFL
# Method in brief: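 Luminescence read-out: ONE-Glo reagent, 30 min at room temperature, in HG2L7.5c1 HepG2 reporter cells treated 24 h at 37C. Viability was measured beforehand by CellTiter-Fluor fluorescence after 30 min at 37C.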
# [10] = qHTS assay to identify small molecule that activate the aryl hydrocarbon receptor (AhR) signaling pathway - cell viability counter screen (AID 743086);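 also: HepG2 liver cells carrying the AhR DRE luciferase reporter; series mostly up to about 70 µM; nearly all actives have a fitted effect of over 45% in size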
# Method in brief: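 HepG2-AhR-luc (HG2L7.5c1) cells, 4000/well, were preincubated 5 h at 37C, exposed to compound in qHTS format for 24 hr at 37C, then given CellTiter-Fluor for 30 min; viability was read as fluorescence in the reporter wells.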
# [11] = target: Peroxisome proliferator-activated receptor gamma (Homo sapiens) (UniProt P37231); experiment: qHTS assay to identify small molecule agonists of the peroxisome proliferator-activated receptor gamma (PPARg) signaling pathway (AID 743094; active = well fitted activation curve with a large enough effect in the signal ratio in the repeat runs, not every such curve was filed as active; the % refers to the signal ratio)
# Sequence of Peroxisome proliferator-activated receptor gamma (Homo sapiens) (P37231 whole entry, looked up): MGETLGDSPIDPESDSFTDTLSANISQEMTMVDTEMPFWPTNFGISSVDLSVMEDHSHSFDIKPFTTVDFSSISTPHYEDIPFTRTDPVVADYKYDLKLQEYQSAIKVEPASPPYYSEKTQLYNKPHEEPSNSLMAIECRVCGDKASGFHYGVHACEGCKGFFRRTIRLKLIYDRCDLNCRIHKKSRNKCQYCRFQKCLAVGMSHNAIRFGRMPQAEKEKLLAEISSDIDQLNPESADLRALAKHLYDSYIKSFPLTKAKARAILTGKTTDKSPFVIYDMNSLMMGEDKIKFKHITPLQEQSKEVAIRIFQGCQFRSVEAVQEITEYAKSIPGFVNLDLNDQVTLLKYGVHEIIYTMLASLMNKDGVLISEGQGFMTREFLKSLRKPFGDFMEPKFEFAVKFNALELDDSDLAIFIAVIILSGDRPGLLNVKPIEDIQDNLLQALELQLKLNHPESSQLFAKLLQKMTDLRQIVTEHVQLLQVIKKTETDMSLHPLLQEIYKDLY
# Method in brief: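 GeneBLAzer PPARg UAS-bla HEK293H cells carrying a stably integrated beta-lactamase reporter were pre-incubated 5 h at 37C, then exposed to compounds in DMSO for 17 h at 37C; LiveBLAzer B/G FRET substrate was added for 1 h at room temperature and fluorescence read.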
# [12] = target: Peroxisome proliferator-activated receptor gamma (Homo sapiens) (UniProt P37231); experiment: qHTS assay to identify small molecule antagonists of the peroxisome proliferator-activated receptor gamma (PPARg) signaling pathway (AID 743191; calls by dose curve; also: series mostly up to about 63 µM; nearly all actives have a fitted effect of over 30% in size)
# Method in brief: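 GeneBLAzer PPARg UAS-bla HEK293H cells carrying a UAS-driven beta-lactamase reporter were plated at 3000 cells/well, preincubated 5 h at 37C, then given compound for 17 h at 37C; LiveBLAzer B/G FRET substrate was read after 1 h at room temperature.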
# [13] = qHTS assay to identify small molecule antagonists of the peroxisome proliferator-activated receptor gamma (PPARg) signaling pathway - cell viability counter screen (AID 743194); also: nearly all actives have a fitted effect of over 55% in size
# Method in brief: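 PPARg-UAS-bla HEK293H cells were plated, rested 5 h at 37 C, then treated with compounds plus rosiglitazone (50 nM final) for 17 h at 37 C; viability was then read by CellTiter-Glo luminescence after 30 min at room temperature.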
# [14] = qHTS assay for small molecule agonists of the antioxidant response element (ARE) signaling pathway (AID 743202; active = well fitted activation curve with a large enough effect in the signal ratio in the repeat runs, not every such curve was filed as active; the % refers to the signal ratio)
# Method in brief: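 Compounds delivered in DMSO to ARE-bla HepG2 cells (2,000 cells/well, pre-incubated 5 h) and left 16 h at 37 C. LiveBLAzer B/G FRET substrate then added for 2 h at RT before fluorescence reading.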
# [15] = qHTS assay for small molecule agonists of the antioxidant response element (ARE) signaling pathway - cell viability counter screen (AID 743203; calls by dose curve; also: nearly all actives have a fitted effect of over 55% in size)
# Method in brief: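 CellSensor ARE-bla HepG2 cells, 2,000 per well, rested 5 hrs at 37C/5% CO2, then exposed to compound in DMSO for 16 hrs; viability read as CellTiter-Glo luminescence after 30 min at room temperature, in the reporter wells.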
# [16] = qHTS assay for small molecule activators of the heat shock response signaling pathway - cell viability counter screen (AID 743209); also: nearly all actives have a fitted effect of over 50% in size
# Method in brief: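 CellSensor HSE-bla HeLa cells, plated overnight at 37 C/5% CO2, were exposed to compounds in DMSO for 5 h at 37 C. Viability was then read in the same wells by CellTiter-Glo luminescence after 30 min at room temperature.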
# [17] = qHTS assay for small molecule activators of the heat shock response signaling pathway (AID 743210; active = well fitted activation curve with a large enough effect in the signal ratio in the repeat runs, with a control signal flat, not every such curve was filed as active; the % refers to the signal ratio; also: potency is read from the fitted curve at half-maximal effect;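 as to activation: HeLa cells with beta-lactamase reporter driven by heat shock elements; series mostly up to about 63 µM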)
# Method in brief: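 Reporter gene assay: HeLa cells stably bearing an HSE-bla construct, compound treatment 5 h at 37 C, LiveBLAzer substrate 2.5 h at RT, fluorescence intensity.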
# [18] = target: Estrogen receptor (Homo sapiens) (UniProt P03372); experiment: qHTS assay to identify small molecule antagonists of the estrogen receptor alpha (ER-alpha) signaling pathway (AID 743069; active = well fitted curve in the direction sought with a large enough effect in the signal ratio in the repeat runs, not every such curve was filed as active; the % refers to the signal ratio)
# Method in brief: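 Estradiol-stimulated ER-alpha-UAS-bla HEK293 cells, 18 hr compound exposure at 37C. LiveBLAzer B/G substrate, 2 hr RT, fluorescence read.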
# [19] = qHTS assay to identify small molecule antagonists of the thyroid receptor (TR) signaling pathway - cell viability counter screen (AID 743064); also: nearly all actives have a fitted effect of over 50% in size
# Method in brief: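 GH3.TRE-Luc cells, 4 h pre-plating; cpd + T3 1 nM final; 37 °C 23.5 h; CellTiter-Fluor 30 min; fluorescence read.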
SMILES,Potency [1],Potency [2],outcome [3],outcome [4],Potency [5],outcome [6],outcome [7],Potency (Aromatase (Homo sapiens)),Potency [8],Potency [9],outcome [10],outcome [11],Potency [12],outcome [13],Potency [14],Potency [15],Potency [16],Potency [17],Potency [18],Potency [19]
OC[C@@H](O)[C@H]1O[C@@H]2O[C@H](C(Cl)(Cl)Cl)O[C@@H]2[C@H]1O,inactive,inactive,inactive,inactive,inactive,inactive,inactive,inactive,inactive,inactive,inactive,inactive,inactive,inactive,inactive,inactive,inactive,inactive,,
O=[N+]([O-])c1ccc(Cl)c(Cl)c1,inactive,inactive,inactive,inactive,inactive,inactive,inactive,inactive,inactive,inactive,inactive,inactive,inactive,inactive,inactive,inactive,inactive,inactive,inactive,
C[C@]12CC[C@H](O)CC1=CC[C@@H]1[C@@H]2CC[C@]2(C)C(=O)CC[C@@H]12,inactive,inactive,inactive,,,,inactive,inactive,inactive,inactive,inactive,inactive,,inactive,,inactive,inactive,inactive,,inactive
CC(=O)/C=C/c1ccccc1,,,inactive,,,,inactive,inactive,inactive,inactive,inactive,,inactive,inactive,inactive,inactive,inactive,inactive,,inactive
FC(F)(F)c1ccc(Cl)cc1,inactive,inactive,inactive,inactive,inactive,inactive,inactive,inactive,inactive,inactive,inactive,inactive,inactive,inactive,inactive,inactive,inactive,inactive,inactive,
Nc1nc(N)nc(NC2CC2)n1,inactive,inactive,inactive,,,,inactive,inactive,inactive,inactive,inactive,,,inactive,,inactive,inactive,inactive and 43.6 µM (active),,inactive
COP(=S)(OC)SCN1C(=O)c2ccccc2C1=O,inactive,inactive,inactive,,,,inactive,inactive,inactive,inactive,inactive,,inactive,inactive,inactive,inactive,inactive,inactive,,inactive
CNCC(O)c1ccc(O)cc1 (stereo not drawn),inactive,inactive,inactive,inactive,inactive,inactive,inactive,inactive,inactive,inactive,inactive,inactive,inactive,inactive,,inactive,inactive,inactive,,
N#Cc1ccccn1,inactive,inactive,inactive,inactive,inactive,inactive,inactive,inactive,inactive,inactive,inactive,inactive,inactive,inactive,inactive,inactive,inactive,,inactive,
CC12CC1(C)C(=O)N(c1cc(Cl)cc(Cl)c1)C2=O (stereo not drawn),inactive,inactive,inactive,,,,inactive,inactive,inactive,27.2 µM (active) and inactive,inactive,,,inactive,,inactive,inactive,inactive,,inactive
CCCCCCCCCCCCCCCCCC(=O)O,,,inactive,,,,inactive,,inactive,,inactive,,,inactive,inactive,inactive,inactive,,,inactive
CN1C(=O)CCS(=O)(=O)C1c1ccc(Cl)cc1 (stereo not drawn),inactive,inactive,inactive,,,,inactive,inactive,inactive,inactive,inactive,,,inactive,inactive,inactive,inactive,inactive,,inactive
O=[N+]([O-])c1ccc(Cl)cc1,inactive,inactive,inactive,,,,inactive,inactive,inactive,inactive,inactive,,,inactive,inactive,inactive,inactive,inactive,,inactive
Oc1ccc(Cl)cc1,inactive,inactive,inactive,,,,inactive,inactive,inactive,inactive,inactive,,,inactive,inactive,inactive,inactive,inactive,,inactive
ClC(Cl)c1ccccc1,inactive,inactive,inactive,inactive,inactive,inactive,inactive,inactive,inactive,inactive,inactive,inactive,inactive,inactive,inactive,inactive,inactive,inactive,,
CSc1nnc(C(C)(C)C)c(=O)n1N,inactive,inactive,inactive,,,,inactive,,,,inactive,,,inactive,inactive,inactive,inactive,inactive,,inactive
Cc1ccc(N)cc1,inactive,inactive and 77 µM (active),inactive,,,,inactive,inactive,inactive,24.5 µM (active) and inactive and 61.1 µM (active),inactive,,inactive,inactive,inactive,inactive,inactive,inactive,,inactive
Cc1ccc(N=C=O)cc1N=C=O,inactive,inactive,inactive,,,,inactive,inactive,inactive,25 µM (active) and 1.08 µM (active),inactive,,inactive,inactive,inactive,inactive,inactive,,,inactive
